Compounds with a hit are over-represented: about 3.7% of the library has one in this group of screens.
tim10-1 inh: inhibits growth of tim10-1 mutant yeast; actives 2.2% (n = 330,000); inhibition, % at 20 µM; S. cerevisiae tim10-1 ts strain growth, BacTiter-Glo, 24 h;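 active = inhibition of at least 40%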;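 also: mutant grown at 25 °C; 0% = DMSO wells with yeast and 100% = wells holding no yeast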
tim23-1 inh: tim23-1 yeast growth inhibition; S. cerevisiae tim23-1 growth, BacTiter-Glo luminescence, 24 h; actives 1.3% (n = 330,000); inhibition, % at 20 µM;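 active = growth inhibition of the mutant yeast at or above 50%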;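 also: temperature-sensitive mutant grown at 25 °C; plate controls were DMSO-treated mutant yeast for no effect and medium wells lacking yeast for full effect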
TIM10 inh: inhibits growth of TIM10 yeast strain. S. cerevisiae TIM10 strain growth, BacTiter-Glo luminescence, 24 h. inhibition, % at 10 µM. actives 1.4% (n = 330,000). AID 463195;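 active = inhibition of 40% or more at the single tested concentration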;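 also: wild-type TIM10 isogenic control strain grown at permissive 25 °C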
NALP3 yeast inh: inhibitors of NALP3 inflammasome in yeast; Yeast reconstituted NLRP3/ASC/caspase-1, beta-gal luminescence, 24 h; inhibition, % at 10 µM; actives 0.39% (n = 330,000);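 active = inhibition of 50% or more; inactive = inhibition below 50%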;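 also: plate controls were induced DMSO wells for no effect and uninduced yeast grown without galactose for full effect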
PfHsp90 set2: reduces growth (ATP signal) of yeast expressing P. falciparum Hsp90 | S. cerevisiae expressing PfHsp90, BacTiter-Glo ATP, 48 h; yeast lacking PDR1 and PDR3 efflux regulators | actives 0.32% (n = 310,000) | inhibition, % at 9.4 µM;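 active = every replicate shows inhibition above about 80%, whatever the replicate mean, limit read from the data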;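 also: 0% = DMSO neutral controls and 100% = 20 µM radicicol positive controls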
tim10-1 confirm: confirmation of tim10-1 mutant yeast growth inhibitors. shares compounds with tim10-1 inh. S. cerevisiae tim10-1 ts strain growth, BacTiter-Glo, 24 h. inhibition, % at 20 µM. actives 56% (n = 7,400);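 active = inhibition of yeast growth at or above a set limit in either of two repeat tests at 20 µM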;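 also: tim10-1 mutant grown at permissive 25 °C to find synthetic lethal compounds; 0% = DMSO yeast wells and 100% = medium wells without yeast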
* = called active by the depositor; nt = no result given.

SMILES	tim10-1 inh	tim23-1 inh	TIM10 inh	NALP3 yeast inh	PfHsp90 set2	tim10-1 confirm
COc1c(/C=C2\SC(=Nc3ccccc3Cl)NC2=O)cccc1[N+](=O)[O-]	44*	47	24	31	-11	45*
Cc1ccc(NC(=O)c2sc3nc(C)nc(N4CCN(c5ccccn5)CC4)c3c2C)c(C)c1	16	33	16	10	29	nt
CN(C)CCCN(C(=O)c1ccc(S(=O)(=O)N2CCOCC2)cc1)c1nc2ccc(F)cc2s1	21	10	12	11	nt	nt
CC(=O)NCc1ccc(-c2csc(-c3cccs3)n2)cc1	18	26	1	0	15	nt
Cc1nn(-c2ccccc2)c(Cl)c1/C=N/NC(=O)OC(C)(C)C	44*	39	-8	15	1	21
CC1CCc2c(sc(NC(=O)C3=COCCO3)c2C(N)=O)C1 (stereo not given)	13	21	16	9	-2	nt
COc1cc(Cl)c(C)cc1NC(=O)c1cccc(OC)c1OC	41*	26	16	18	-7	15
O=C(c1cc(Br)ccc1Cl)N1CCN(c2ccccn2)CC1	-12	13	-10	3	-31	nt
CCOc1ccc(C(C)=O)cc1N1C(=O)C2C3C=CC(C3)C2C1=O (stereo not given)	20	17	-4	8	nt	nt
COc1ccccc1NC(=O)c1ccc(NC(=O)Cc2n[nH]c(=O)c3ccccc23)cc1	7	-6	7	-8	20	nt
COc1cccc(-c2cc(C(=O)Nc3cc(OC)c(OC)c(OC)c3)no2)c1	51*	45	25	13	-10	42*
C/C(=N\OC(=O)NC(C)C)c1sc(-c2ccc(Cl)cc2)nc1C	45*	23	18	24	-11	42*
CC1(C)CC(=O)C(C=NCCN2CCN(CC(=O)Nc3ccc(Cl)cc3)CC2)=C(O)C1	3	16	10	46	-60	nt
CCOC(=O)[C@@H]1[C@H]2COc3cc(OC)ccc3[C@@H]2N2C(=O)N(c3cccc(C)c3)C(=O)[C@]12C	12	29	16	4	1	nt
CC(Sc1ccccc1)C(=O)N/N=C/c1cccnc1 (stereo not given)	18	0	-7	-10	15	nt
COc1cccc(CN2CCN(CC#Cc3ccccc3)CC2CCO)c1 (stereo not given)	22	15	4	19	7	nt
N/C(=N\OC(=O)c1ccc([N+](=O)[O-])cc1)c1cccnc1	40*	36	23	5	5	37*
C=C1CCC[C@]2(C)C[C@H]3OC(=O)C(CN4CCOCC4)[C@H]3C[C@@H]12 (stereo not given in full)	51*	36	24	-16	-16	46*
COc1ccc(C(=O)NCCn2ccc3ccccc32)cc1	-11	26	3	31	5	nt
CSc1cccc(NC(=S)N2CCC(c3ccccc3)C2)c1 (stereo not given)	48*	34	31	33	12	28
NC(=O)c1oc2ccccc2c1NC(=O)c1ccc(F)cc1	14	14	13	16	-13	nt
CCCSc1nnc(CSc2nc3ccccc3s2)n1-c1ccccc1	44*	29	22	8	-1	33*
N#Cc1c(NC(=O)c2ccc(Cn3cc(Br)cn3)o2)sc2c1CCCCC2	32	41	36	14	-71	nt
CN(C)CCCN(C(=O)c1ccc(C(=O)c2ccccc2)cc1)c1nc2c(F)cccc2s1	47*	18	19	13	6	13
Cc1oc2ccc(O)cc2c1C(=O)c1ccc([N+](=O)[O-])cc1	45*	45	28	22	10	27
SMILES	tim10-1 inh	tim23-1 inh	TIM10 inh	NALP3 yeast inh	PfHsp90 set2	tim10-1 confirm
CCOc1cc(C(=O)N/N=C(\C)Cc2ccc(OC)cc2)cc(OCC)c1OCC	6	17	16	-3	14	nt
O=C(NCCC1=CCCCC1)C1CCN(C(=O)Cc2ccccc2)CC1	22	9	2	5	2	nt
O=C(Nc1ccccc1C(=O)N1CCN(c2cccc(Cl)c2)CC1)C1=CSCCO1	33	29	8	16	8	nt
Cc1cc(C(=O)Cn2nc(C(=O)O)c3ccccc3c2=O)c(C)n1-c1ccccc1	42*	30	19	10	-14	18
CN1c2ccsc2/C(=N/NC(=O)c2c(F)cccc2F)CS1(=O)=O	15	22	2	17	-1	nt
CC(C)(C)C1CCc2c(C(=O)N/N=C/c3cccs3)csc2C1 (stereo not given)	47*	37	33	12	3	32*

Assay outcomes (PubChem BioAssay)
